Laboratory results reported in ChEMBL document CHEMBL2218924, “A broad activity screen in support of a chemogenomic map for kinase signalling research and drug discovery” (Biochem J, 2013).

Legend:
[1] = molecular target: T1, Serine/threonine-protein kinase ULK2 (Homo sapiens) (UniProt Q8IYT8); details: at 1 µM
T1 sequence (whole entry): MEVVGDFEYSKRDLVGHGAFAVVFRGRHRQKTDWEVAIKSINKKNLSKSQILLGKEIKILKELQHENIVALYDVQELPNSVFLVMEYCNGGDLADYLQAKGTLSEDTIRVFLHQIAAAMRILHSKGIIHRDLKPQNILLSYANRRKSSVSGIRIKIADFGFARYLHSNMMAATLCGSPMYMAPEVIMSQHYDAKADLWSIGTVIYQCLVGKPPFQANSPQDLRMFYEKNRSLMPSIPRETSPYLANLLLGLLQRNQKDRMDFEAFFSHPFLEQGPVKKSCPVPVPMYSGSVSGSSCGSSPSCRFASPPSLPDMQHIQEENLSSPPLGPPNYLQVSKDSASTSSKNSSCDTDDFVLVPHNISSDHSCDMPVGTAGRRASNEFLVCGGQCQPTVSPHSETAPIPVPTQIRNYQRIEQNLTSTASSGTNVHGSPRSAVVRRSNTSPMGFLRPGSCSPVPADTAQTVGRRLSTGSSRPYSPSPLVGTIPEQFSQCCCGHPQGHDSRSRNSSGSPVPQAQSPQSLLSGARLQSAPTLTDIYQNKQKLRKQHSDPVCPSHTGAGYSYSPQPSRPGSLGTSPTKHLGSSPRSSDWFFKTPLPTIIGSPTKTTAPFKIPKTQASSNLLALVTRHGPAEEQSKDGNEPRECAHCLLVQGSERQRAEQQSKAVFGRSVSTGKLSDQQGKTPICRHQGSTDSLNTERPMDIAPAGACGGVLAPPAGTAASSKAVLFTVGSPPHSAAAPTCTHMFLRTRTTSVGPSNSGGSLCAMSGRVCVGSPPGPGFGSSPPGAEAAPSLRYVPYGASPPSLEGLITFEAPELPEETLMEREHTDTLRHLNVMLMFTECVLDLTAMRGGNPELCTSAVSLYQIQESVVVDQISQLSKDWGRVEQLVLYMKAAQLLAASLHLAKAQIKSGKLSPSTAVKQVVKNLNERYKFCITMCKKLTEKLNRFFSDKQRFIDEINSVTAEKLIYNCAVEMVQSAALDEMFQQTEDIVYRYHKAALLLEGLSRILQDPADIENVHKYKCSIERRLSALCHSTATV

[2] = molecular target: T1, Serine/threonine-protein kinase ULK2 (Homo sapiens); details: at 10 µM
[3] = molecular target: T2, Serine/threonine-protein kinase ULK3 (Homo sapiens) (UniProt Q6PHR2); details: at 1 µM
T2 sequence (whole entry): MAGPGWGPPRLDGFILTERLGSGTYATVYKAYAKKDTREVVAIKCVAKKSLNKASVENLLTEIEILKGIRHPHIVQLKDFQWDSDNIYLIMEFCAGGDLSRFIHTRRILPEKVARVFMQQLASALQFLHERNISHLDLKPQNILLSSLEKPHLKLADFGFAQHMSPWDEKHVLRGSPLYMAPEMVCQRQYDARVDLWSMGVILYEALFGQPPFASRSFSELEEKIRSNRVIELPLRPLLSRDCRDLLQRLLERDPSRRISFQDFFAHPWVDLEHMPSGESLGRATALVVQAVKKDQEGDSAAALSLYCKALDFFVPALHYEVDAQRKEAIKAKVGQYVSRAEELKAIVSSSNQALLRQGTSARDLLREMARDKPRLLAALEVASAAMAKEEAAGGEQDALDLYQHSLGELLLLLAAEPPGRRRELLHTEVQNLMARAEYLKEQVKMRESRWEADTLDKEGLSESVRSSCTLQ

[4] = molecular target: T2, Serine/threonine-protein kinase ULK3 (Homo sapiens); details: at 10 µM
[5] = molecular target: Serine/threonine-protein kinase VRK2 (Homo sapiens) (UniProt Q86Y07); details: at 1 µM
Sequence of Serine/threonine-protein kinase VRK2 (Homo sapiens) (Q86Y07 whole entry): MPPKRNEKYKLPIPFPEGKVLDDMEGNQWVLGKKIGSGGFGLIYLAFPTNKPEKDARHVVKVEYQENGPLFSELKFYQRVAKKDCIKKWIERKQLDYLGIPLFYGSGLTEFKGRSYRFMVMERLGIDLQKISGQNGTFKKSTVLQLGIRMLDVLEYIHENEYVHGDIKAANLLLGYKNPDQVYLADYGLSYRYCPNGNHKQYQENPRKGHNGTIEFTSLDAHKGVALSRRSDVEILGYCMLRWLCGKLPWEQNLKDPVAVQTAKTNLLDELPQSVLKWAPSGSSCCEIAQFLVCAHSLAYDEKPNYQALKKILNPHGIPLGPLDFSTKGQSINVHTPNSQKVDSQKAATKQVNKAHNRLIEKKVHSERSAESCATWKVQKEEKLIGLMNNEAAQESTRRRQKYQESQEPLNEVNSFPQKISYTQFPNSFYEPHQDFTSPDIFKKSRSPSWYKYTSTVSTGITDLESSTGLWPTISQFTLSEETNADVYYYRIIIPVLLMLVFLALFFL

[6] = molecular target: Serine/threonine-protein kinase VRK2 (Homo sapiens) (UniProt Q86Y07); details: at 10 µM
[7] = molecular target: Serine/threonine-protein kinase WNK2 (Homo sapiens) (UniProt Q9Y3S1); details: at 1 µM
Sequence of Serine/threonine-protein kinase WNK2 (Homo sapiens) (Q9Y3S1 whole entry): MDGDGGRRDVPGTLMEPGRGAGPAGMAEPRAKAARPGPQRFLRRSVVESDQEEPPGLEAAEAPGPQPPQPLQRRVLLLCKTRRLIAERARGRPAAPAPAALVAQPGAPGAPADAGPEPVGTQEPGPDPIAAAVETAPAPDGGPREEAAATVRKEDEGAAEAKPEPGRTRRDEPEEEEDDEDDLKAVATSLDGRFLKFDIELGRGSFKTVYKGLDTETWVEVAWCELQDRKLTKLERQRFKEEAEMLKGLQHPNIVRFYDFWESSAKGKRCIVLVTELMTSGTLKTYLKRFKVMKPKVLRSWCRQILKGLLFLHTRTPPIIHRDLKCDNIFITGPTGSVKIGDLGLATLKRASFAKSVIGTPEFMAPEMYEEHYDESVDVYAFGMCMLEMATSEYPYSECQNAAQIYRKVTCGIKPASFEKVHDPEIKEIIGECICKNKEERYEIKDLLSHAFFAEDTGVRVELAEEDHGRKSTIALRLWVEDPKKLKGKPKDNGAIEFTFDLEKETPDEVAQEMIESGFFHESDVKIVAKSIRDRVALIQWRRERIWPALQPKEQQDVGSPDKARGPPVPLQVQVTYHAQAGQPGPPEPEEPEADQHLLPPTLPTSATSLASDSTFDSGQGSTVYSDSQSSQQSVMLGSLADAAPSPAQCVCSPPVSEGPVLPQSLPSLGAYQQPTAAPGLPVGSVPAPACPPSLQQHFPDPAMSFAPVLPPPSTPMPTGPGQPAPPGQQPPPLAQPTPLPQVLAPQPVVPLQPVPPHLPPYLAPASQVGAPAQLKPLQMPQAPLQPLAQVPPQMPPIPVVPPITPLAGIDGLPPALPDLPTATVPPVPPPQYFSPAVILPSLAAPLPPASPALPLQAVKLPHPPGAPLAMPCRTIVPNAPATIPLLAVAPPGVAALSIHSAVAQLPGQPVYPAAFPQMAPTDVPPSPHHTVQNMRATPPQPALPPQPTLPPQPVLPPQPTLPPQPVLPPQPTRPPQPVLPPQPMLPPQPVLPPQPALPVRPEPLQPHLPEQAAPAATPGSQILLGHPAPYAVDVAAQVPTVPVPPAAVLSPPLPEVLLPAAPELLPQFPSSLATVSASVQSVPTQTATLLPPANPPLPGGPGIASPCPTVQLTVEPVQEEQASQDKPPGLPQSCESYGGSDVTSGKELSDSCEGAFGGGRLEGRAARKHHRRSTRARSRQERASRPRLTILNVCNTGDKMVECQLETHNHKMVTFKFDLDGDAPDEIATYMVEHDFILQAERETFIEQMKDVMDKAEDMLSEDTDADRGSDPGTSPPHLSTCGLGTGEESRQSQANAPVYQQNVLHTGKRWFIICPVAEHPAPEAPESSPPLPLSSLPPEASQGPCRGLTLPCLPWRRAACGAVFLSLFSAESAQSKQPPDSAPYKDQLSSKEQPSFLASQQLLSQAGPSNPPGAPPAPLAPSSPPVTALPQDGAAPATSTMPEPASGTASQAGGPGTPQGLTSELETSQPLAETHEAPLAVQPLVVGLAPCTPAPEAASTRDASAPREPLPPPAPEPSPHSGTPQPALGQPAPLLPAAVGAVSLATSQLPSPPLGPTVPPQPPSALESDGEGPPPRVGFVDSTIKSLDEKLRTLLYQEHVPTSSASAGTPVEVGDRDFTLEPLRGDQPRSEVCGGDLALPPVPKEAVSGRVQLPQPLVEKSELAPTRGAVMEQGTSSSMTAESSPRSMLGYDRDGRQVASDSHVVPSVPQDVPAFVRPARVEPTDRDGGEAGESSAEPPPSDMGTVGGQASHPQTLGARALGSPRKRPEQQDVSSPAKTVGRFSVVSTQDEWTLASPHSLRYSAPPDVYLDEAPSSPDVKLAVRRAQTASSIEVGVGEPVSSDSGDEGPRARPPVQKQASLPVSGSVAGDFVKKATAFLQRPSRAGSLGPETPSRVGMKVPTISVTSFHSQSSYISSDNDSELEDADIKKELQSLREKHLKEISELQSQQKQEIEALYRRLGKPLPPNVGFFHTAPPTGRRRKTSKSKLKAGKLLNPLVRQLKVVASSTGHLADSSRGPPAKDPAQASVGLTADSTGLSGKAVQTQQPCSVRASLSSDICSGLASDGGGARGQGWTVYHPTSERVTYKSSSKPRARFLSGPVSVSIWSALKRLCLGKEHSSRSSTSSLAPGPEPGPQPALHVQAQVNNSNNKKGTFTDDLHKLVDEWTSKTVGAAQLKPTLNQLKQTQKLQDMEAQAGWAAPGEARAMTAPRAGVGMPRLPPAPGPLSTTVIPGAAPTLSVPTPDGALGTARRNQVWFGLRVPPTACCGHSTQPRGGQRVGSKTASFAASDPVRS

[8] = molecular target: Serine/threonine-protein kinase WNK2 (Homo sapiens) (UniProt Q9Y3S1); details: at 10 µM
[9] = molecular target: Serine/threonine-protein kinase WNK3 (Homo sapiens) (UniProt Q9BYP7); details: at 1 µM
[10] = molecular target: Serine/threonine-protein kinase WNK3 (Homo sapiens) (UniProt Q9BYP7); details: at 10 µM
[11] = molecular target: Tyrosine-protein kinase Yes (Homo sapiens) (UniProt P07947); details: at 1 µM
Sequence of Tyrosine-protein kinase Yes (Homo sapiens) (P07947 2-543 limits assumed): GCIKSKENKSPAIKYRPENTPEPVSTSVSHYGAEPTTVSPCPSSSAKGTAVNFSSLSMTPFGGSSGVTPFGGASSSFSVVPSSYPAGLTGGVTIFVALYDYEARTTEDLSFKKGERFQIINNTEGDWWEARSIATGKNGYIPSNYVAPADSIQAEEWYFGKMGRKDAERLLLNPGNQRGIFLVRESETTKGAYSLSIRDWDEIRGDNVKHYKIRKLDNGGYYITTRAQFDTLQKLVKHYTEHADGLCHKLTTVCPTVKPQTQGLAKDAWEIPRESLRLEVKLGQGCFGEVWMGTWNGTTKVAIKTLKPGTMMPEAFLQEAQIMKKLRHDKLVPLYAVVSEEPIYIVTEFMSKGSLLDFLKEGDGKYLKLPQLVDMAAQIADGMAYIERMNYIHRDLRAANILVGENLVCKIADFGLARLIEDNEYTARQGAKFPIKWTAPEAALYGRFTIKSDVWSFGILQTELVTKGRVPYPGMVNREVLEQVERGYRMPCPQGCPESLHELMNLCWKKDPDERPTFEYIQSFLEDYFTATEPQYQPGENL

[12] = molecular target: Tyrosine-protein kinase Yes (Homo sapiens) (UniProt P07947); details: at 10 µM
[13] = molecular target: T3, Tyrosine-protein kinase ZAP-70 (Homo sapiens) (UniProt P43403); details: at 1 µM
T3 sequence (whole entry): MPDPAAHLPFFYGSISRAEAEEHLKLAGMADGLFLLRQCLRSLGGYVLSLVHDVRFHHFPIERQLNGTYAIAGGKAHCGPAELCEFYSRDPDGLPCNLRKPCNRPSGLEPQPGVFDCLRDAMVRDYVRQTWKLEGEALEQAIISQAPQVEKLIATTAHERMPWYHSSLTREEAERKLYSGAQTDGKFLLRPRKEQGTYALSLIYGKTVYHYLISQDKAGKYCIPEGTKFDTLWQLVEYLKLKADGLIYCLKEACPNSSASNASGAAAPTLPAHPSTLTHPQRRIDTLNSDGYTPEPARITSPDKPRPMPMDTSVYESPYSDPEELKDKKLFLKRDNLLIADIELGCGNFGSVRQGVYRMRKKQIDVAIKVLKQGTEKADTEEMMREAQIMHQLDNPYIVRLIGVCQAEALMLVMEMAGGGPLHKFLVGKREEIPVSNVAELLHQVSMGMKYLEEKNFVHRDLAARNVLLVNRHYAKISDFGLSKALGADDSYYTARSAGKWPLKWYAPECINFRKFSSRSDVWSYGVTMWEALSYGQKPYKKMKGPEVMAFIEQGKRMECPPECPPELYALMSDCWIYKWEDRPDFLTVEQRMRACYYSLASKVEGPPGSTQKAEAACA

[14] = molecular target: T3, Tyrosine-protein kinase ZAP-70 (Homo sapiens); details: at 10 µM
[15] = molecular target: Death-associated protein kinase 3 (Homo sapiens) (UniProt O43293); details: at 1 µM
Sequence of Death-associated protein kinase 3 (Homo sapiens) (O43293 whole entry, looked up): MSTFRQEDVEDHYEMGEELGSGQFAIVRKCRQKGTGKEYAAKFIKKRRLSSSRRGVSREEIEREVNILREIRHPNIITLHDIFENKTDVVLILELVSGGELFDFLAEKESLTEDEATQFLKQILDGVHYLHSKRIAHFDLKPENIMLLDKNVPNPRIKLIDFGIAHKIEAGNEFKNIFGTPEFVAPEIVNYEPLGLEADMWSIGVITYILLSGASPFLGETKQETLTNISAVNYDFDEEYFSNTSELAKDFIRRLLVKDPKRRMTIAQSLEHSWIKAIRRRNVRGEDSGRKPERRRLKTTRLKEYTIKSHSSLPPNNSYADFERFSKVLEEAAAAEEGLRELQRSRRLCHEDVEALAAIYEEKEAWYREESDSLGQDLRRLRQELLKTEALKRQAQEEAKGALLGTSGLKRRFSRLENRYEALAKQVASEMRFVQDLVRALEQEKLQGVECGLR

[16] = molecular target: Death-associated protein kinase 3 (Homo sapiens) (UniProt O43293); details: at 10 µM
[17] = molecular target: RAF proto-oncogene serine/threonine-protein kinase (Homo sapiens) (UniProt P04049); details: at 1 µM
Sequence of RAF proto-oncogene serine/threonine-protein kinase (Homo sapiens) (P04049 whole entry): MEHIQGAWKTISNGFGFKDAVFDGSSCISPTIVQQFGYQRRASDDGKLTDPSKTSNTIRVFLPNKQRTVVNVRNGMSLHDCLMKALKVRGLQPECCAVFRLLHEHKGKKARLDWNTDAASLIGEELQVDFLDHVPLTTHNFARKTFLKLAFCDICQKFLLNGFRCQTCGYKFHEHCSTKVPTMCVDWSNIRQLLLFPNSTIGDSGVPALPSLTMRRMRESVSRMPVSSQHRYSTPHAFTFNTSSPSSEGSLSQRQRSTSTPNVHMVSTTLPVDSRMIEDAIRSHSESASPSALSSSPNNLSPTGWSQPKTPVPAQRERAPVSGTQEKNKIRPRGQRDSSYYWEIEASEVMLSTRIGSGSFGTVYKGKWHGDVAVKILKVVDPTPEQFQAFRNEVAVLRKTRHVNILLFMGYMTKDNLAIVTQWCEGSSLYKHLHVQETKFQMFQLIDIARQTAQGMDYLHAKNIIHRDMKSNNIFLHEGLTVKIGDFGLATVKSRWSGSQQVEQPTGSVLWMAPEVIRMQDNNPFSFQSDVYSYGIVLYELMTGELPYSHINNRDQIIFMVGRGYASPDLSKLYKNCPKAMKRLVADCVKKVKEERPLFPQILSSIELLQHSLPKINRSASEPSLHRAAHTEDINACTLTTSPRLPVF

[18] = molecular target: RAF proto-oncogene serine/threonine-protein kinase (Homo sapiens) (UniProt P04049); details: at 10 µM
[19] = molecular target: Mast/stem cell growth factor receptor Kit (Homo sapiens) (UniProt P10721); details: at 1 µM
[20] = molecular target: Mast/stem cell growth factor receptor Kit (Homo sapiens) (UniProt P10721); details: at 10 µM

| SMILES | residual activity [1] [%] | residual activity [2] [%] | residual activity [3] [%] | residual activity [4] [%] | residual activity [5] | residual activity [6] [%] | residual activity [7] | residual activity [8] [%] | residual activity [9] | residual activity [10] [%] | residual activity [11] [%] | residual activity [12] [%] | residual activity [13] [%] | residual activity [14] [%] | residual activity [15] [%] | residual activity [16] [%] | residual activity [17] [%] | residual activity [18] [%] | residual activity [19] [%] | residual activity [20] [%] |
| --- | --- | --- | --- | --- | --- | --- | --- | --- | --- | --- | --- | --- | --- | --- | --- | --- | --- | --- | --- | --- |
| O=c1[nH]c2ccccc2n1C1CCN(Cc2ccc(-c3nc4cc5[nH]cnc5cc4nc3-c3ccccc3)cc2)CC1 | 108 | 106 | 100 | 95 | 109% (inactive) | 93 | 117% (inactive) | 83 | 116% (inactive) | 85 | 99 | 73 | 123 | 98 | 100 | 95 | 94 | 109 | 121 | 87 |
| N#C/C(=C\c1ccc(O)c(O)c1)C(=O)NCc1ccccc1 |  |  |  |  |  |  |  |  |  |  |  |  |  | 129 |  |  |  |  |  |  |
| c1cc(-c2cnn3cc(-c4ccc(OCCN5CCCCC5)cc4)cnc23)ccn1 | 50 | 17 | 84 | 48 | 119% (inactive) |  |  |  |  |  | 7 | 0 |  | 101 |  |  | 82 | 47 | 5 | 2 |
| CC#CC(=O)Nc1cc2c(Nc3ccc(F)c(Cl)c3)ncnc2cn1 |  |  |  |  |  |  |  |  |  |  |  |  |  | 100 |  |  |  |  |  |  |
| C[S+]([O-])c1ccc(-c2nc(-c3ccc(F)cc3)c(-c3ccncc3)[nH]2)cc1 (stereo not drawn) | 120 | 101 | 104 | 104 | 114% (inactive) | 96 | 117% (inactive) | 101 | 110% (inactive) | 100 |  | 45 | 124 | 130 | 98 | 100 | 17 | 3 | 119 | 102 |
| O=[N+]([O-])/C=C/c1ccc2c(c1)OCO2 | 102 | 92 | 111 | 91 | 101% (inactive) | 91 | 109% (inactive) | 88 | 88% (inactive) | 94 | 118 | 98 | 111 | 127 | 96 | 128 | 87 | 101 | 113 | 99 |
